Screening data from PubChem.
FUS suppressor = qHTS for Suppressors of FUS Proteinopathy: Primary screen using FUS-linked yeast assay. S. cerevisiae FUS-expressing, growth rescue, OD600, 24 h. Potency, µM (top dose mostly 76.6 µM), usual class: activators. 390,000 tested, 0.24% active;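 also: plate controls were DMSO vehicle for no effect and reference control for full effect; nearly all actives have a fitted effect of over 55% in size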
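FUS-expressing yeast, raffinose-pregrown, induced in 2% galactose minimal medium at OD 0.005; compounds in a dilution series, 24hr at 30C. Growth restoration read as absorbance at 600 nm. CP55940 positive control, DMSO negative.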
Abeta rescue = qHTS for compounds that reverse cellular toxicity of Amyloid beta (A-beta) peptide in yeast: Primary Screen; Potency, µM (highest dose often 46.1 µM), usual class: activators; yeast expressing A-beta42, growth rescue, OD600, 48 h; response scale: 0% DMSO, 100% iron-clioquinol control; 410,000 tested, 0.063% active; also: nearly all actives have a fitted effect of over 55% in size
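Growth rescue measured by 600 nm absorbance after 48 h yeast culture at 30 C with compound. Values normalized between DMSO and an equimolar ferric chloride plus clioquinol control.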
TDP-43 yeast inh = qHTS of TDP-43 Inhibitors; TDP-43 expressing yeast growth rescue, BacTiter-Glo, 24 h; Potency, µM (doses to about 46.1 µM), inactives show at the top dose growth rescue (activation), hits mostly activators; 410,000 tested, 1.8% active; AID 652104, 2013; also: % of control where 0% means no effect; nearly all actives have a fitted effect of over 50% in size
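Cell-based yeast growth screen: TDP-43 expression induced in galactose, inoculum OD600=0.02 after raffinose pregrowth to mid-log. Read-out BacTiter-Glo luminescence at 24 hr, 30 deg C; inhibition of toxicity seen as signal increase.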
Mito fusion act = qHTS Assay for Small Molecule Inhibitors of Mitochondrial Division or Activators of Mitochondrial Fusion | Potency, µM (doses to about 46.1 µM), without a hit: at the top dose growth rescue (activation), actives largely listed as activators | S. cerevisiae fusion-defective mutant growth rescue, CellTiterGlo 48 h | 320,000 tested, 0.23% active | AID 485298, 2010; also: % of control where 0% means no effect; nearly all actives have a fitted effect of over 45% in size
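Compounds are tested for their ability to restore growth of mitochondrial fusion-defective yeast strains at non-permissive 37C in YPEG medium over 48 hours. Viability is quantified by luciferase luminescence.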
aSyn yeast inh = qHTS of alpha-syn Inhibitors; Yeast expressing alpha-synuclein, growth rescue, BacTiter-Glo, 24 h; Potency, µM (series often up to 46.1 µM), for inactives: top-dose growth rescue (activation), most hits filed as activators; 370,000 tested, 0.14% active; AID 652106, 2013; also: % of control where 0% means no effect; nearly all actives have a fitted effect of over 65% in size
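Galactose-induced alpha-syn yeast (OD600=0.02, raffinose-pregrown) + pinned cpd, 24 hr, 30 deg C; growth by BacTiter-Glo luminescence. Growth restoration scores as activation.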
Active calls of the source: *; i = inactive; ? = inconclusive; . = not tested or not shown; ! = repeats disagree; [ ] = another dose, or the depositor's remark. An excerpt weighted towards active compounds, which were near 2.2% of everything screened. Calls follow the shape of the dose curve; as a rule, active = well fitted curve in the direction sought with a large enough effect; inconclusive = small, poorly fitted or top-dose-only effect, or another doubt; inactive = no such curve, though single readings can be large; an effect the other way counts as inactive or inconclusive. Potency is read from the fitted curve at half-maximal effect.

SMILES | FUS suppressor | Abeta rescue | TDP-43 yeast inh | Mito fusion act | aSyn yeast inh
Cc1ccc(Cc2c(C)nc3nc(SCC(=O)NC4CCC(C)CC4)nn3c2C)cc1 (stereo not given) | i | i | 6% | . | .
O=C(c1cn(-c2ccccc2)nc1-c1ccc(Br)cc1)N1CCOCC1 | . | i | 16% | 11µM* | 0%
COc1ccccc1-c1cc(C(=O)N2CCN(c3ccccc3)CC2)no1 | ? | i | 18µM* | 1% | 11%
O=C(c1ccccc1)N1CCN(CC(O)COc2cccc3ccccc23)CC1 (stereo not given) | i | i | 9% | -8% | 6%
CCOc1ccc(NS(=O)(=O)c2ccc3[nH]c4c(c3c2)CCCCC4)cc1 | i | i | 18µM* | . | .
CSc1nn(Cc2ccc(Cl)cc2)c(N(C(C)=O)C(C)=O)c1S(=O)(=O)c1ccccc1 | i | i | ? | . | .
CS(=O)(=O)c1ccc(C(=O)OCc2nnc(-c3ccc(Cl)cc3)o2)cc1[N+](=O)[O-] | ? | i | 18µM* | -11% | -24%
CN(C(=O)CNC(=O)c1ccccc1OCC(=O)Nc1ccc(Br)cc1)c1ccccc1 | i | . | . | . | .
C=c1[nH]cc(C(C)c2c(C)n(C)c3ccccc23)/c1=C/C (stereo not given) | i | . | . | . | .
COc1ccc(OC)c2sc(NNC(=O)C3COc4ccccc4O3)nc12 (stereo not given) | i | ? | 6.3µM* | 21% | 5%
Cc1ccccc1NC(=O)c1nc(S(C)(=O)=O)ncc1Cl | i | i | 10µM* | -23% | 18%
COc1ccc(CCn2c3c(c(=O)[nH]c2=S)CN(c2ccccc2)CN3)cc1OC | . | . | . | . | 1%
CN1C(=O)C2(OCC(C)([N+](=O)[O-])CO2)c2ccccc21 (stereo not given) | i | i | 5% | 0% | -2%
O=C(O)c1cccc(-c2csc(C(O)c3cccc(Cl)c3)n2)c1 (stereo not given) | i | i | ? | . | 5%
COc1ccccc1N1CCN(C(=O)c2cc(-c3ccc(C)c(F)c3)on2)CC1 | i | i | 35µM* | . | .
O=S(=O)(NCc1ccc2c(c1)OCO2)c1ccc(Cl)s1 | i | i | 11µM* | 9% | 9%
Cc1cccc(C)c1OCCn1nnc2ccccc21 | i | i | 18µM* | 2% | 14%
O=C(Nc1ccccn1)C1CCN(S(=O)(=O)c2ccc3ccccc3c2)CC1 | i | i | 11µM* | 2% | 8%
CCOC(=O)c1cc2c(C)n(-c3ccc(OCC)cc3)c(C)c2ccc1=O | . | i | 10% | 7% | -14%
Cc1ccc2c(c1)N(CCCC(=O)NCc1c(F)cccc1F)C(=O)CO2 | i | . | . | . | .
CC(C)Nc1nc(NCCOc2ccccc2)c2sccc2n1 | i | i | 17% | . | ?
O=C(CSc1ccc2ccccc2c1)Nc1ccc(S(=O)(=O)Nc2nccs2)cc1 | . | i | 10% | -4% | -6%
CC1(Cc2ccccc2OC(F)(F)F)C(=O)Nc2ccc(OC(F)(F)F)cc21 (stereo not given) | i | i | -55% | . | 2%
CCCCc1ccc(NC(=O)N[C@@H](C)C(=O)O)cc1 | i | i | 1% | 1% | -8%
Cc1c(C(=O)N(C)Cc2ccc(F)cc2)sc(=O)n1Cc1ccc(Cl)c(Cl)c1 | i | ? | 22µM* | . | ?
SMILES | FUS suppressor | Abeta rescue | TDP-43 yeast inh | Mito fusion act | aSyn yeast inh
C=CC(=O)NC1CCCCN(C(C)C)C1=O (stereo not given) | i | . | . | . | .
O=C(NNS(=O)(=O)c1ccc(C(F)(F)F)cc1)c1cnn(-c2ccccc2)c1C(F)(F)F | ? | i | 11% | 0% | 1%
COc1ccc(C(=O)CC2(O)C(=O)N(Cc3cccc(C(F)(F)F)c3)c3ccccc32)cc1 (stereo not given) | ? | i | 22µM* | . | ?
Cc1nn(Cc2ccc(C(=O)Nc3ccccc3C(F)(F)F)o2)c(C)c1Br | i | i | 13µM* | -1% | .
CCn1nc(C)c2c(-c3ccccc3)cc(=O)n(C(C)C(=O)NCCc3ccc(Cl)cc3)c21 (stereo not given) | ? | i | 22µM* | . | .
CCOC(=O)c1cc2c(=O)n3ccccc3nc2n(Cc2ccco2)c1=NC(=O)c1cccnc1 | 32µM* | i | -1% | -1% | 0%
Cc1cc(C)nc(N2CCC(C(=O)N(C)CCc3ccccc3)CC2)n1 | i | . | . | . | .
Clc1ccc(-c2noc3ncnc(NCCc4ccccc4)c23)cc1 | i | i | 18µM* | . | -2%
NCCN1CCN(S(=O)(=O)c2ccc3c(c2)CCN3C(=O)C2CCC2)CC1 | i | . | . | . | .
CN(C)CC(=O)N[C@H]1C[C@@H]2O[C@@H](CO)CC[C@@H]2O[C@@H]1CCc1ccc(C2=CCCCC2)cc1 | i | . | . | . | .
CCCCCn1c(=O)c(C(=O)OCC)c(O)c2ccccc21 | i | i | -7% | 14% | 13%
COc1ccc(NC(=O)/C=C\C(=O)N(c2ccc(C(C)C)cc2)C(C(=O)NCc2ccco2)c2ccc(C)cc2)cc1 (stereo not given) | 4.5µM* | i | 20% | . | .
CC1(c2nnc(-c3ccc(Cl)cc3)o2)CC(c2c(Cl)cccc2Cl)=NO1 (stereo not given) | i | i | 24% | 28% | -3%
CCCSc1nc(NCc2ccco2)c2c3c(sc2n1)COC(C)(C)C3 | ? | i | 20µM* | 4% | 3%
Cc1ccccc1S(=O)(=O)NC(=O)C1(C)CCN1C(=O)CCc1cccs1 (stereo not given) | i | i | 11% | . | 6%
CC(C)c1ccc2oc(-c3cc(NC(=O)c4cccnc4)ccc3Cl)nc2c1 | i | i | 16µM* | . | .
O=C(c1ccc(N2CCCC2=O)cc1)N1CCN(c2ccccc2Cl)CC1 | i | i | 16µM* | -5% | 5%[1.84 µM]
Fc1cccc(Cc2c(-c3ccccc3)nc3ccc(Br)cn23)c1 | i | i | 24% | . | 2%
CC(C)(C)OC(=O)N1CCC(c2c(C(=O)N3CCN(c4ccc(Cl)cc4)CC3)cnn2-c2ccc(F)cc2F)CC1 | 22µM* | i | ? | . | .
CCCCCCCCN1C(=O)[C@@H](CC(=O)NCc2cccs2)C[C@@]2(C(=O)OC)C1=C[C@H](COCc1ccccc1)O[C@@H]2C | i | . | . | . | .
COc1cccc(-c2nn3c(-c4ccccn4)nnc3s2)c1 | i | i | 16µM* | -4% | -2%
Cc1ccc(-c2ccc(C(=O)O)c(C)n2)cc1 | . | i | ? | 0% | 0%
CCn1c2ccccc2c2cc(NC(=O)COC(=O)c3cc(OC)c(OC)cc3OC)ccc21 | i | i | ? | -3% | 2%
COc1ccc([N+](=O)[O-])cc1NC(=O)CSCc1ccccc1 | i | i | 13µM* | 8% | 8%
Cc1cccc(-n2ccnc2SCC(=O)Nc2ccc3c(c2)OCO3)c1 | i | i | 20µM* | . | 10%
